Results filed as inconclusive are left out. A call without a number means that no potency is given here. Active and inactive are the calls of the source. Calls follow the shape of the dose curve; as a rule, active = well fitted cell-killing curve with a large enough effect in the repeat runs; inconclusive = weak or mixed curves, or effect the other way; inactive = flat fitted curve, though single readings scatter.
assay: cAMP Responsive Elements (CRE) small molecule antagonists, cell-based qHTS assay: qHTS cell viability counter screen (AID 2060913); details: CRE-bla HEK293T viability, CellTiter-Glo luminescence, 5 h; series mostly up to 92.4 µM; also: nearly all actives have a fitted effect of over 40% in size
In short: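 Steps: cells plated and held 18 hrs at 37 C/5% CO2; compounds and NKH477 (0.25 uM final) added; 3 hrs incubation; reporter substrate read; CellTiter-Glo added to measure cytotoxicity by luminescence.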

Question: For `Cc1oc(-c2ccccc2)nc1CCOc1cccc2c1ccn2CCC(=O)O`, which Potency is on record?
Answer: Its Potency is “inactive”.

Question: With `O=[N+]([O-])c1ccc(O)c2ncccc12` as the molecule, how does the Potency read?
Answer: Its Potency is “inactive”.

Question: Which Potency does the source give for `CC(=O)SCc1ccco1` here?
Answer: The Potency was “inactive”.

Question: With `COc1ccc(-c2cc(=O)c3c(O)cc(O[C@@H]4O[C@H](CO[C@@H]5O[C@@H](C)[C@H](O)[C@@H](O)[C@H]5O)[C@@H](O)[C@H](O)[C@H]4O)cc3o2)cc1O` as the molecule, how does the Potency read?
Answer: Its Potency is “inactive”.

Question: With `CCOc1ccc(NC(C)=O)cc1` as the molecule, how does the Potency read?
Answer: The Potency was “inactive”.

Question: For `CC[N+](C)(CC)CCOC(=O)C(O)(c1ccccc1)C1CCCCC1` (configuration not stated), which Potency is on record?
Answer: The Potency was “inactive”.

Question: With `COc1cc(Cc2cnc(N)nc2N)cc(OC)c1OC` as the molecule, how does the Potency read?
Answer: The Potency was “inactive”.

Question: With `COCCOC(=O)C1=C(C)NC(C)=C(C(=O)OC(C)C)C1c1cccc([N+](=O)[O-])c1` (configuration not stated) as the molecule, how does the Potency read?
Answer: Its Potency is “inactive”.

Question: For `CN(C)CCC[C@@]1(c2ccc(F)cc2)OCc2cc(C#N)ccc21`, which Potency is on record?
Answer: Its Potency is “inactive”.

Question: Which viability change, negative = cytotoxic does the source give for `Cn1ccc2cc3c(cc21)CCN3C(=O)Nc1cccnc1` here?
Answer: The viability change, negative = cytotoxic was -0.701% [at 18.9 µM] (inactive).

Question: For `CCC(O)C(C)(C)C` (configuration not stated), which Potency is on record?
Answer: The Potency was “inactive”.

Question: With `Nc1nc2ccc(OC(F)(F)F)cc2s1` as the molecule, how does the Potency read?
Answer: Its Potency is “inactive”.

Question: Which Potency does the source give for `OCCN1CCNCC1` here?
Answer: The Potency was “inactive”.

assay: cAMP Responsive Elements (CRE) small molecule agonists, cell-based qHTS assay: qHTS cell viability counter screen (AID 2060914); details: CRE-bla HEK293T viability, CellTiter-Glo luminescence, 5 h; series mostly up to 92.4 µM; also: nearly all actives have a fitted effect of over 50% in size
In short: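 Luminescence read-out (CellTiter-Glo, 30 min RT) of ATP-based viability in CRE-bla HEK 293T cells, run in the same wells as the β-lactamase reporter assay after 3 h compound treatment at 37 °C.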

Question: With `Cc1ccc2c(c1)C(=O)OC2=O` as the molecule, how does the Potency read?
Answer: The Potency was “inactive”.

Question: With `Nc1cc(Cl)c([N+](=O)[O-])cc1O` as the molecule, how does the Potency read?
Answer: The Potency was “inactive”.

Question: For `C=C(C)c1ccccc1`, which Potency is on record?
Answer: Its Potency is “inactive”.

Question: For `Cc1nc(C)nc(N2C[C@@H](C)N(c3ccnc([C@@H](C)O)n3)[C@@H](C)C2)n1`, which Potency is on record?
Answer: The Potency was “inactive”.

Question: With `CC1(C)C(C=C(Cl)Cl)C1C(=O)OCc1cccc(Oc2ccccc2)c1` (configuration not stated) as the molecule, how does the Potency read?
Answer: The Potency was “inactive”.

Question: For `Cc1ccc(S(N)(=O)=O)cc1`, which Potency is on record?
Answer: Its Potency is “inactive”.

Question: With `O=C(c1ccc(O)cc1)c1ccc(Cl)cc1` as the molecule, how does the Potency read?
Answer: Its Potency is “inactive”.

Question: Which Potency does the source give for `NC(N)=Nc1nc(CSCC/C(N)=N/S(N)(=O)=O)cs1` here?
Answer: The Potency was “inactive”.

Question: With `C=CCCCCCCC=C` as the molecule, how does the Potency read?
Answer: Its Potency is “inactive”.

Question: For `C/C=C(\C)C=O`, which Potency is on record?
Answer: Its Potency is “inactive”.

Question: For `O=C=Nc1cccc(C(F)(F)F)c1`, which Potency is on record?
Answer: Its Potency is “inactive”.

Question: With `CC1(C)CO[C@@H](CC(=O)O)CN1` as the molecule, how does the Potency read?
Answer: The Potency was “inactive”.

Question: For `COC(=O)C(C)Oc1ccc(Oc2ncc(C(F)(F)F)cc2Cl)cc1` (configuration not stated), which Potency is on record?
Answer: Its Potency is “inactive”.

Question: With `Nc1ccccc1Nc1ccccc1` as the molecule, how does the Potency read?
Answer: Its Potency is “inactive”.

Question: With `CCOc1ccc(N)c([N+](=O)[O-])c1` as the molecule, how does the Potency read?
Answer: The Potency was “inactive”.

Question: With `CCCCCCCOC(C)=O` as the molecule, how does the Potency read?
Answer: The Potency was “inactive”.

Question: With `O=C1Nc2ccccc2C1(c1ccc(O)cc1)c1ccc(O)cc1` as the molecule, how does the Potency read?
Answer: Its Potency is “inactive”.

Question: With `CCc1cc(C(N)=S)ccn1` as the molecule, how does the Potency read?
Answer: The Potency was “inactive”.

Question: For `CC(C)(C)c1cc(C=O)cc(C(C)(C)C)c1O`, which Potency is on record?
Answer: The Potency was “inactive”.

Question: Which Potency does the source give for `Clc1ccc2c(c1)C(N1CCNCC1)=Nc1ccccc1O2` here?
Answer: The Potency was “inactive”.

Question: For `N[C@@H](CSSC[C@H](N)C(=O)O)C(=O)O`, which activity change, negative = cytotoxicity is on record?
Answer: Its activity change, negative = cytotoxicity is 11.2% [at 0.349 µM] (inactive).

Question: For `CCCCCCCCCCCCCCCC(=O)OC(C)C`, which Potency is on record?
Answer: Its Potency is “inactive”.

Question: Which Potency does the source give for `COC(=O)C(C)(C)C` here?
Answer: Its Potency is “inactive”.

Question: With `CC1=CC[C@@H](C(C)(C)O)CC1` as the molecule, how does the Potency read?
Answer: Its Potency is “inactive”.

Question: For `O=Cc1ccccc1S(=O)(=O)O`, which Potency is on record?
Answer: Its Potency is “inactive”.

Question: With `CSc1nnc(C(C)(C)C)c(=O)[nH]1` as the molecule, how does the Potency read?
Answer: Its Potency is “inactive”.

Question: With `Cc1oc(-c2ccccc2)nc1CCOc1cccc2c1ccn2CCC(=O)O` as the molecule, how does the Potency read?
Answer: Its Potency is “inactive”.

Question: For `O=[N+]([O-])c1ccc(O)c2ncccc12`, which Potency is on record?
Answer: The Potency was “inactive”.

Question: With `CC(=O)SCc1ccco1` as the molecule, how does the Potency read?
Answer: Its Potency is “inactive”.

Question: With `COc1ccc(-c2cc(=O)c3c(O)cc(O[C@@H]4O[C@H](CO[C@@H]5O[C@@H](C)[C@H](O)[C@@H](O)[C@H]5O)[C@@H](O)[C@H](O)[C@H]4O)cc3o2)cc1O` as the molecule, how does the Potency read?
Answer: Its Potency is “inactive”.

Question: Which Potency does the source give for `CCOc1ccc(NC(C)=O)cc1` here?
Answer: The Potency was “inactive”.

Question: For `CC[N+](C)(CC)CCOC(=O)C(O)(c1ccccc1)C1CCCCC1` (configuration not stated), which Potency is on record?
Answer: The Potency was “inactive”.

Question: With `COc1cc(Cc2cnc(N)nc2N)cc(OC)c1OC` as the molecule, how does the Potency read?
Answer: The Potency was “inactive”.

Question: For `COCCOC(=O)C1=C(C)NC(C)=C(C(=O)OC(C)C)C1c1cccc([N+](=O)[O-])c1` (configuration not stated), which Potency is on record?
Answer: The Potency was “inactive”.

Question: With `CN(C)CCC[C@@]1(c2ccc(F)cc2)OCc2cc(C#N)ccc21` as the molecule, how does the Potency read?
Answer: The Potency was “inactive”.

Question: Which activity change, negative = cytotoxicity does the source give for `Cn1ccc2cc3c(cc21)CCN3C(=O)Nc1cccnc1` here?
Answer: The activity change, negative = cytotoxicity was 3% [at 18.9 µM] (inactive).

Question: For `CCC(O)C(C)(C)C` (configuration not stated), which Potency is on record?
Answer: Its Potency is “inactive”.

Question: With `Nc1nc2ccc(OC(F)(F)F)cc2s1` as the molecule, how does the Potency read?
Answer: Its Potency is “inactive”.

Question: With `OCCN1CCNCC1` as the molecule, how does the Potency read?
Answer: Its Potency is “inactive”.
